Seven compounds from PubChem BioAssay (Tox21) can be followed below.

Molecules are shown by their SMILES. Where “and” joins values, the source holds several entries; their conditions need not be identical. Identical values can stand only once. Inconclusive results are not listed. More than one record can exist for a structure, and the calls need not agree. Calls of active or inactive are those of the source. Unless noted, calls come from the whole dose curve; as a rule, active = well fitted curve in the direction sought with a large enough effect in the repeat runs; inconclusive = weak or mixed curves; inactive = no such curve, though single readings can be large; an effect the other way counts as inactive or inconclusive.

The nature of test [1]: qHTS assay to identify small molecule agonists of the RXR signaling pathway - cell viability counter screen (AID 1159529). Note: potency is the fitted concentration of half-maximal effect; nearly all actives have a fitted effect of over 50% in size. The procedure, abridged:
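RXR-alpha-UAS-bla HEK 293T cells in medium with 2% charcoal-stripped FBS were pre-incubated 5 hr, then compound-treated 16 hr at 37 C. Viability was read by CellTiter-Glo luminescence in the same wells as the beta-lactamase assay, with tetraoctyl ammonium bromide as positive control.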

The nature of test [2]: qHTS assay to identify small molecule antagonists of the retinoid acid receptor (RAR) signaling pathway - cell viability counter screen (AID 1159551). Note: nearly all actives have a fitted effect of over 35% in size. Note: potency is the fitted concentration of half-maximal effect. In short, it runs like this: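 C3RL4 RARE-luciferase line; cpds + retinol 1 uM final, 6 h, 37 C/5% CO2; CellTiter-Glo ATP luminescence, 30 min RT.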
Background: qHTS replaces the single test concentration by a dilution series.

Test [3] has as its target Nuclear receptor subfamily 1 group I member 3 (Homo sapiens) (UniProt Q14994). Briefly: qHTS assay to identify small molecule agonists of the constitutive androstane receptor (CAR) signaling pathway (AID 1224839). Note: nearly all actives have a fitted effect of over 15% in size. Note: potency is the fitted concentration of half-maximal effect. In short, it runs like this:
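HepG2 cells stably co-transfected with hCAR and a CYP2B6-2.2kb luciferase reporter; compounds at 15 concentrations with 0.75 uM PK11195 present. After 24 hr at 37 C, luciferase read by ONE-Glo luminescence.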

Test [4] in a line: qHTS assay to identify small molecule antagonists of the estrogen related receptor signaling pathway with the pleiotropic PPARgamma coactivator (PGC) from Tox21 10K library - cell viability counter screen (AID 1224840; active = well fitted cell-killing curve with a large enough effect in the repeat runs, not every such curve was filed as active; note: nearly all actives have a fitted effect of over 40% in size; note: potency is the fitted concentration of half-maximal effect). In short, it runs like this: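 Fluorescence read-out of CellTiter-Fluor viability reagent, added after cells had been exposed to compound in DMSO for 17.5 h at 37 C; 30 min development at 37 C/5% CO2. Cells: PGC/ERR line, 2,000/well.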

Test [5] in a line: qHTS RealTime-Glo MT Cell Viability Assay in HEK293 cells - 16 hour (AID 1224872). Note: potency is the fitted concentration of half-maximal effect; nearly all actives have a fitted effect of over 50% in size. The procedure, abridged: (§1)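 Homogeneous bioluminescent viability format in HEK293 cells (600 cells/well). Following 5 h at 37 C/5% CO2, 23 nL compound was pintooled; the signal was measured repeatedly during 40 h incubation.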
A short description of test [6]: qHTS RealTime-Glo MT Cell Viability Assay in HepG2 cells - 8 hour (AID 1224873). Note: nearly all actives have a fitted effect of over 55% in size. Note: potency is the fitted concentration of half-maximal effect. In short, it runs like this:
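HepG2 cells (600/well) mixed with RealTime-Glo MT reagent, settled 5 h at 37 C/5% CO2 before compound addition. Nonlytic NanoLuc luminescence from viable-cell prosubstrate reduction read repeatedly during 40 h treatment at 37 C.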

A short description of test [7]: A CellTox Green Cytotoxicity Assay to monitor cytotoxicity in HEK293 cells - 24 hour (AID 1224875). Note: nearly all actives have a fitted effect of over 45% in size. Note: potency is the fitted concentration of half-maximal effect. The procedure, abridged: (§2)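 Read-out: fluorescence of a cell-impermeant cyanine dye staining DNA of dead cells, proportional to cytotoxicity. HEK293, 600 cells/well with reagent, compound (23 nL DMSO) added after 5 h; reads at 0, 8, 16, 24, 32, 40 h.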
The nature of test [8]: A CellTox Green Cytotoxicity Assay to monitor cytotoxicity in HEK293 cells - 32 hour (AID 1224881). Note: nearly all actives have a fitted effect of over 40% in size. Note: potency is the fitted concentration of half-maximal effect. In short, it runs like this: as §2
A short description of test [9]: qHTS RealTime-Glo MT Cell Viability Assay in HEK293 cells - 24 hour (AID 1224886). Note: potency is the fitted concentration of half-maximal effect; nearly all actives have a fitted effect of over 50% in size. The procedure, abridged: as §1
The nature of test [10]: qHTS assay to identify small molecule agonists of the androgen receptor (AR) signaling pathway in the presence of an antagonist - cell viability counter screen (AID 1259379). Note: nearly all actives have a fitted effect of over 25% in size. Note: potency is the fitted concentration of half-maximal effect. The procedure, abridged:
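Viability counter screen: CellTiter-Fluor fluorescence, measured in the same wells as the luciferase read-out. MDA-kb2 cells, 3,000/well, with nilutamide at 3.0uM final and compounds at 15 concentrations, 16 hr at 37C, 0% CO2.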

Test [11] can be described thus: qHTS assay to identify small molecule antagonists of the estrogen receptor beta (ER-beta) signaling pathway - cell viability counter screen (AID 1259382). Note: nearly all actives have a fitted effect of over 55% in size. Note: potency is the fitted concentration of half-maximal effect. The procedure, abridged: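 Luminescent ATP read-out (CellTiter-Glo, 30 min, RT) taken in the same wells as the bla reporter assay. HEK293T ER-beta-UAS-bla cells in 2% charcoal-stripped FBS were exposed to compounds with 1nM E2 for 16 hr at 37C.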

Test [12] addresses Thyrotropin receptor (Homo sapiens) (UniProt P16473). Briefly: qHTS assay to identify small molecule antagonists of the thyroid stimulating hormone receptor (TSHR) signaling pathway (AID 1259385; calls by dose curve; note: nearly all actives have a fitted effect of over 20% in size). The procedure, abridged:
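TSHR-HEK293 cells (800/well) plated 18 h, then compounds with Ro20-1724 and TSH at 1.5 ng/mL final, 30 min at room temperature. cAMP quantified by HTRF (cAMP-d2/anti-cAMP-cryptate, 1 h); 15 concentrations in triplicate.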

For test [13], the target named is Progesterone receptor (Homo sapiens) (UniProt P06401). Briefly: qHTS assay to identify small molecule agonists of the progesterone receptor (PR) signaling pathway (AID 1346784; calls by dose curve; note: nearly all actives have a fitted effect of over 30% in size). In short, it runs like this: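 PR-UAS-bla HEK 293T cells (beta-lactamase reporter under UAS) in 2% charcoal-stripped FBS, dosed with 23 nL compound after 6 hr, incubated 16hr at 37C. LiveBLAzer B/G FRET substrate added, fluorescence read after 2 hours.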
Progesterone receptor (Homo sapiens), sequence (P06401 whole entry, looked up): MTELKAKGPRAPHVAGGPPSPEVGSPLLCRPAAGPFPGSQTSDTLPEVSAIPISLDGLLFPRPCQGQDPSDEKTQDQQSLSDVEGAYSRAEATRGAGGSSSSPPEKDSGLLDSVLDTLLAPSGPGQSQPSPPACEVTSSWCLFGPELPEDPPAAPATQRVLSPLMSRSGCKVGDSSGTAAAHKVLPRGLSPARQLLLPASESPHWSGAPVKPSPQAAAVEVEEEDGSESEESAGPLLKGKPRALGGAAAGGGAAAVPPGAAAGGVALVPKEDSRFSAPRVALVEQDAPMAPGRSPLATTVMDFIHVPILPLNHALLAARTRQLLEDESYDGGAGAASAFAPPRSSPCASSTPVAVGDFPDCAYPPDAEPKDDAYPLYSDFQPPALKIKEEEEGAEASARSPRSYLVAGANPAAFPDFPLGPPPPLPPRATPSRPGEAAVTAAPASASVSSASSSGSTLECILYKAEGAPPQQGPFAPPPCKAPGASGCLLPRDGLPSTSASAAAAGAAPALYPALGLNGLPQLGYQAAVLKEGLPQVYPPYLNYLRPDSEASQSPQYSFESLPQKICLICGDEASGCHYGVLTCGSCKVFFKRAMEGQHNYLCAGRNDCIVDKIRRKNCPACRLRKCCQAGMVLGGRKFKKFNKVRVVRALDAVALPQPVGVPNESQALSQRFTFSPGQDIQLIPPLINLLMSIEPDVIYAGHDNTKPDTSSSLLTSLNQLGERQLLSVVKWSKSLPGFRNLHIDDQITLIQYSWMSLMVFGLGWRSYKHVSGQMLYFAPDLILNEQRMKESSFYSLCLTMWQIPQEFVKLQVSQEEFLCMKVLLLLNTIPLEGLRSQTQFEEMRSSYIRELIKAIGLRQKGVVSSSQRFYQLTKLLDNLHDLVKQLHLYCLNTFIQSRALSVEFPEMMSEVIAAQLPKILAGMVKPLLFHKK

A short description of test [14]: qHTS assay to identify small molecule antagonists of the progesterone receptor (PR) signaling pathway - cell viability counter screen (AID 1346798). Note: nearly all actives have a fitted effect of over 50% in size. Note: potency is the fitted concentration of half-maximal effect. In short, it runs like this:
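PR-UAS-bla HEK293T cells, 3,000/well in 2% charcoal-stripped FBS medium, dosed with compounds plus R5020 agonist and incubated 16 h at 37C. Viability then measured in the same wells by CellTiter-Glo luminescence after 30 min at RT.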

In test [15] the target is Thyrotropin-releasing hormone receptor (Homo sapiens) (UniProt P34981). Description: qHTS assay to identify small molecule agonists of the thyrotropin-releasing hormone receptor (TRHR) signaling pathway (AID 1346891; calls by dose curve; note: series mostly up to about 58 µM). In short, it runs like this: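 HEK293 cells expressing TRHR plated 18 h at 37 C/5% CO2, calcium dye-loaded 2 h at 37 C, then compound added (agonist mode); kinetic calcium fluorescence read 3 min at 1 s intervals; 15 concentrations in triplicate.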
Thyrotropin-releasing hormone receptor (Homo sapiens), sequence (P34981 whole entry, looked up): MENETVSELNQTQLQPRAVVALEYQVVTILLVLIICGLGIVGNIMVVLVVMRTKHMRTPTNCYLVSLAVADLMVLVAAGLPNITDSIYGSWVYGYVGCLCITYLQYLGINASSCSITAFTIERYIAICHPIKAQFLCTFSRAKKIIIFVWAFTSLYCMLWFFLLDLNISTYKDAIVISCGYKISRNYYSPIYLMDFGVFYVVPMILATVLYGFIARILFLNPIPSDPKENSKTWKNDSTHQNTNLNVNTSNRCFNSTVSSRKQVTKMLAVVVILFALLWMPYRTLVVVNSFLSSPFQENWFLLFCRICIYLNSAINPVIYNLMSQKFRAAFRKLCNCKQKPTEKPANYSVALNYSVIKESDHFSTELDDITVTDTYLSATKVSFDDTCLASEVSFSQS

Test [16] in a line: Human pregnane X receptor (PXR) small molecule agonists, qHTS cell viability counter screen (AID 1346977). Note: nearly all actives have a fitted effect of over 50% in size. Note: potency is the fitted concentration of half-maximal effect. The procedure, abridged:
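PXR-Luc HepG2 cells (2,000/well, 5% charcoal-stripped FBS) preincubated 5 hr, then exposed to compounds 24 hr at 37 C. Viability read in the same wells by CellTiter-Fluor fluorescence, reagent added at 23 hr, 1 hr incubation.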

The nature of test [17]: Caspase-3/7 induction in CHO-K1 cells by small molecules, qHTS cell viability counter screen (AID 1346979). Note: potency is the fitted concentration of half-maximal effect; nearly all actives have a fitted effect of over 35% in size. In short, it runs like this:
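Wild-type CHO-K1 cells (1,500/well) treated with compound after 5 h plating; after 16 h at 37C, viability read as CellTiter-Fluor fluorescence following 1 h reagent incubation, in the same wells as the caspase read.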

A short description of test [18]: Caspase-3/7 induction in HepG2 cells by small molecules, qHTS cell viability counter screen (AID 1346981). Note: nearly all actives have a fitted effect of over 30% in size. Note: potency is the fitted concentration of half-maximal effect. The procedure, abridged: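 Fluorescence read-out of live-cell protease activity (CellTiter-Fluor) after 1 hr with reagent. This was measured in the same wells as the caspase-3/7 luminescence, on HepG2 cells exposed to DMSO-dissolved compounds for 16 hr at 37 C.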

The target of test [19] is Cytochrome P450 2D6 (Homo sapiens) (UniProt P10635). Briefly: Cytochrome P450 Family 2 Subfamily D Member 6 (CYP2D6) small molecule antagonists: luciferase reporter qHTS assay (AID 1671196). Note: nearly all actives have a fitted effect of over 50% in size. Note: potency is the fitted concentration of half-maximal effect. The procedure, abridged: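 Luminogenic proluciferin substrate, CYP2D6 enzyme; 10 min RT preincubation with compound, NADPH regeneration system added, 1 h RT. Stop/detection reagent, 20 min RT, luminescence read (RLU). Signal proportional to CYP activity.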
Cytochrome P450 2D6 (Homo sapiens), sequence (P10635 whole entry, looked up): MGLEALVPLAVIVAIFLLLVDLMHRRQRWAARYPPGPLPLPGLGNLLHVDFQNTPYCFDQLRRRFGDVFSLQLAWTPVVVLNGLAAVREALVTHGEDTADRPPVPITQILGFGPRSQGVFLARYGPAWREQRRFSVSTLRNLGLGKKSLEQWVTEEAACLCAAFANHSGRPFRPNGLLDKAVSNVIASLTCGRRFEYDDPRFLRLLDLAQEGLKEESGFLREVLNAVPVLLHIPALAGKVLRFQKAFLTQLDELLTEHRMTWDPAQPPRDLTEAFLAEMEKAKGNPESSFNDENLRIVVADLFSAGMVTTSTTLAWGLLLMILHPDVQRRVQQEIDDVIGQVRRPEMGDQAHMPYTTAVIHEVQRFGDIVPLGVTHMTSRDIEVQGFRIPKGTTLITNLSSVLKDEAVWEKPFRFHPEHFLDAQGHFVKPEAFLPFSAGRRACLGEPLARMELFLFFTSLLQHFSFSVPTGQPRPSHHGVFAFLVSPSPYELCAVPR

A short description of test [20]: qHTS assay to identify small molecule agonists of the hypoxia (HIF-1) signaling pathway - cell viability counter screen (AID 1224844; calls by dose curve; note: nearly all actives have a fitted effect of over 50% in size; note: potency is the fitted concentration of half-maximal effect). In short, it runs like this:
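CellTiter-Glo luminescence read-out, 30 min RT, taken in the same wells as the beta-lactamase HRE reporter assay; HRE-bla ME-180 cells, 0.5% dialyzed FBS, 17 hr compound treatment at 37C, 5% CO2.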

Thyrotropin receptor (Homo sapiens), sequence (P16473 whole entry, looked up): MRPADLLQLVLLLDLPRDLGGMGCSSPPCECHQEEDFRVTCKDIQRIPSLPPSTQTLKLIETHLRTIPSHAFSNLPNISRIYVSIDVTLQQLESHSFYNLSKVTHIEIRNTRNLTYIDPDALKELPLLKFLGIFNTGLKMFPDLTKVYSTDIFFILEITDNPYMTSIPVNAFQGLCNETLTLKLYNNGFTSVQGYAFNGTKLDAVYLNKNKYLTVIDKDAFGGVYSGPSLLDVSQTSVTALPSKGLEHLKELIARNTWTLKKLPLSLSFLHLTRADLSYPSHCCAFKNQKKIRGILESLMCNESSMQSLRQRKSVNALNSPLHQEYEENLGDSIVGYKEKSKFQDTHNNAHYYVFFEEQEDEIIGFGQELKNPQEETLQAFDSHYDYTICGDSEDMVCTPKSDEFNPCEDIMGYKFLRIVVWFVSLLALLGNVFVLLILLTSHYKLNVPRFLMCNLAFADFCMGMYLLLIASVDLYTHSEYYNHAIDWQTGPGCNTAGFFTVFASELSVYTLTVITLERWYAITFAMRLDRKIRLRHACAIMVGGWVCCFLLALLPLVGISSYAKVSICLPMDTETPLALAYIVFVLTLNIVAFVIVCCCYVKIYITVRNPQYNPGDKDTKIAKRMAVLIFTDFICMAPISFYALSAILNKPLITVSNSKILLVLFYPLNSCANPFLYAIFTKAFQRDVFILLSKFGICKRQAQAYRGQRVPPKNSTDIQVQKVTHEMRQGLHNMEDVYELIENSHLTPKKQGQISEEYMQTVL
Nuclear receptor subfamily 1 group I member 3 (Homo sapiens), sequence (Q14994 whole entry, looked up): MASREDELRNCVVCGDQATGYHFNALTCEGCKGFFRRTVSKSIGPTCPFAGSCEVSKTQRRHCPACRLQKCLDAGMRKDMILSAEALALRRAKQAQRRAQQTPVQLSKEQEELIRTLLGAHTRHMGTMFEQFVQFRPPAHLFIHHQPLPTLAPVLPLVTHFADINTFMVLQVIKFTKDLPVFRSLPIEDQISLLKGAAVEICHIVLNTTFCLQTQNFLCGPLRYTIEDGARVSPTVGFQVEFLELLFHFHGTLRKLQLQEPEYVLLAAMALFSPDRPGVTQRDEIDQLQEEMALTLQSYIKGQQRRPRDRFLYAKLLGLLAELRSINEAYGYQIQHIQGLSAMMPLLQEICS

As for `CN1CSC(=S)N(C)C1`, the Potency in [1] is 10.9 µM (active) and 8.69 µM (active); in [4] it was 5.42 µM (active) and 6.09 µM (active); in [5], 15.4 µM (active); in test [8], 6.13 µM (active) and 9.75 µM (active); in test [9] it was 17.3 µM (active) and 24.5 µM (active); in [10] it was 27.2 µM (active) and inactive. In addition, the Potency in test [11] was 9.64 µM (active) and 8.61 µM (active); in test [14], 27.2 µM (active) and 21.6 µM (active); in test [16], 5.01 µM (active) and 21.6 µM (active); in test [17] it was 1.36 µM (active) and 7.67 µM (active). Also, the Potency result in [2], in test [3], in [6], in test [7], in test [12] and in test [18] was “inactive” throughout. Also, the Potency entry in test [19] was “inactive”. Also, the compound was called inactive in [13] and in test [15].
As for `COc1ccc(C(c2ccc(OC)cc2)C(Cl)(Cl)Cl)cc1`, the Potency entry in [2], in test [4], in test [20], in [7], in test [8] and in test [11] was “inactive” each time. Also, the Potency in test [3] is 2.42 µM (active); in test [9] it was 48.7 µM (active); in [17], 60.8 µM (active); in test [19], 44.5 µM (active). In [15], the call was inactive.
With `O=S(=O)(C(Cl)(Cl)Cl)C(Cl)(Cl)Cl`, the Potency in [1] is 21.9 µM (active); in test [2], 61.1 µM (active); in [4], 48.6 µM (active); in test [20], 12.3 µM (active); in test [5], 12.3 µM (active); in test [6] it was 38.9 µM (active). Further, the Potency in test [7] is 21.9 µM (active); in test [8], 19.5 µM (active); in [9], 11 µM (active); in [10], 61.1 µM (active); in test [16], 61.1 µM (active); in [17] it was 8.63 µM (active). Also, the Potency in [18] is 61.1 µM (active). Further, the Potency entry in test [3] and in test [14] was “inactive” throughout. Further, the result in test [13] was inactive.
Take `ClC(Cl)=C(c1ccc(Cl)cc1)c1ccccc1Cl`: the results for the Potency in test [1] and in [3] were 24.5 µM (active) and 21.7 µM (active), respectively. Also, the Potency result in test [2], in test [4], in [20], in test [6], in [10] and in [11] was “inactive” in each case. In addition, the Potency result in test [14], in test [18] and in [19] was “inactive” in each case. Moreover, the outcome in test [13] and in test [15] was inactive.
With `CC(c1ccccc1)(c1ccc(O)cc1)c1ccc(O)cc1`, the Potency in test [20] was 54.9 µM (active); in test [11] it was 61.1 µM (active); in test [17], 68.6 µM (active). Further, the Potency result in test [6] and in test [12] was “inactive” throughout. The result in test [15] was inactive.
Consider `C[C@]12CC[C@@H](O)C[C@@H]1CC[C@@H]1[C@@H]2CC[C@]2(C)C(=O)CC[C@@H]12`, for which the Potency is 17.4 µM (active) in test [1]; 21.9 µM (active) in [20]; 38.9 µM (active) in test [5]; 54.9 µM (active) in test [8]; 38.9 µM (active) in [9]; 43.3 µM (active) in test [11]. The Potency was 48.6 µM (active) in [14] and 61.1 µM (active) in test [17]. In addition, the Potency entry in test [2], in test [10], in test [16] and in test [18] was “inactive” each time. In test [13], the result was inactive.
In the case of `Cc1cc(C)c(C(=O)P(=O)(c2ccccc2)c2ccccc2)c(C)c1`, the Potency was 49 µM (active) in test [1]; 15.4 µM (active) in test [3]; 43.6 µM (active) in test [20]; 43.6 µM (active) in [5]; 38.9 µM (active) in test [9]; 61.1 µM (active) in [11]. Further, the Potency in [16] was 61.1 µM (active). The Potency result in test [2], in test [4], in [7] and in test [12] was “inactive” in each case. The compound was called inactive in test [15].
